dFosB act: activators of delta FosB homodimer, primary screen, biochemical, fluorescence polarization, TAMRA-CDK5 oligo, single point; purified delta FosB; percent of positive-control signal above neutral wells; AID 493131, 2011; 340,000 tested, 0.99% active; Protein FosB (Mus musculus), P13346; activation, % at 25 µM;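 active = mean activation above about 17%, with every replicate also reaching it, limit read from the data, passing the limit was not always enough; inconclusive = only one of the two conditions met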
Target sequence (P13346 whole entry, looked up): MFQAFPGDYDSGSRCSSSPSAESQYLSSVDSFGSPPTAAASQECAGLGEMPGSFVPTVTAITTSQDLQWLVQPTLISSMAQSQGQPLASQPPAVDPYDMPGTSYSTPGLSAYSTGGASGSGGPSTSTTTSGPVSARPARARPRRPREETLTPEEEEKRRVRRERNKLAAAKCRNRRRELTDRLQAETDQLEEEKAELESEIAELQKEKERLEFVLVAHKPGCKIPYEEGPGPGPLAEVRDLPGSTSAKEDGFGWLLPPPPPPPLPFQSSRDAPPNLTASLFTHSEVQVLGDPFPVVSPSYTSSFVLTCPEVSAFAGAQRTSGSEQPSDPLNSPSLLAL
Platelet DG rel: inhibitors of platelet dense granule secretion, primary screen, cell-based, MLPCN, human platelets | human platelet-rich plasma, SFLLRN dense granule ATP release, luminescence | inhibition, %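 (compounds screened at 7.5 µM in platelet-rich plasma)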 | 300,000 tested, 0.22% active;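 active = mean replicate score, as percent of positive control, at or above 50; inconclusive = mean below 50 but at least one replicate at or above 50; inactive = mean and every replicate below 50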
HSP90 inh: HSP90 inhibitors, primary screen, cell lysate, luminescence; Heat shock protein HSP 90 (rabbit reticulocyte lysate; luciferase refolding); Rabbit reticulocyte lysate, luciferase refolding luminescence, 3 h; inhibition, % at 5.6 µM; 290,000 tested, 0.91% active;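 active = inhibition above the screen-wide mean plus 3 SD, computed separately per campaign, cut at about 16% in these data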;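 note: inhibitors lower the luminescence because luciferase stays unfolded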
HSF1 inhib: HSF1 inhibitors in luciferase reporter cells, primary screen, cell-based, NIH3T3, luminescence; NIH3T3-HGL HSE-luciferase, MG132-induced, luminescence 8 h; active compounds read low; activity change, negative = inhibition, % at 7.5 µM (by protocol); AID 2098, 2009; 300,000 tested, 0.77% active;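 active = more than half of replicate wells show activity change below -50%, luminescence cut by over half; inconclusive = some wells, but at most half, below -50%; inactive = no replicate well below -50%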;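 note: luciferase reports HSF-1 transcriptional activity via heat shock element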
HSF1 activator: HSF-1 activators, primary screen, NIH3T3-HGL cells, MG132 stress, luminescence, single point; NIH3T3-HGL HSF-1 luciferase reporter, 8 h; 100% = twice DMSO control signal; activation, % at 9 µM; 300,000 tested, 1.7% active; AID 504408, 2011;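 active = mean replicate activation of at least 50% with a set share of replicates each reaching 50%; inconclusive = only one of those two conditions met; inactive = mean below 50% and too few replicates reaching it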
MPTP block: mitochondrial permeability transition pore inhibitors, primary screen, biochemical, isolated mouse mitochondria, absorbance; Ca2+ swelling absorbance, 30 min; AID 602449, 2012; inhibition, % at 10 µM; 360,000 tested, 1.4% active;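 active = inhibition of 50% or more, scaled per plate between neutral and stimulator controls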
HSP90 inh confirm: HSP90 inhibitors, confirmation, cell lysate, luminescence | shares compounds with HSP90 inh | rabbit reticulocyte lysate, luciferase refolding luminescence, 3 h | inhibition, % at 5.9 µM | 2,300 tested, 64% active; in the data active = inhibition above about 18%
luciferase ctr: firefly luciferase inhibitors, HSP90 counter-screen, confirmation, artefact control for HSP90 inhibitor project, biochemical, luminescence, triplicate. purified native firefly luciferase. 2,300 tested, 48% active. AID 1847, 2009. shares compounds with HSP90 inh. inhibition, % at 5.9 µM;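 active = inhibition above the mean inhibition of all tested sample wells plus 3 SD, cut at about 10% in these data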
Hits are given with their value; n = inactive; u = inconclusive; x = no result shown. An excerpt weighted towards active compounds, which were near 4.9% of everything screened.

SMILES	dFosB act	Platelet DG rel	HSP90 inh	HSF1 inhib	HSF1 activator	MPTP block	HSP90 inh confirm	luciferase ctr
Cc1c(/C(O)=C2/C(=O)C(=O)N(CCN3CCOCC3)C2c2ccccn2)cnn1-c1ccccc1 (configuration not stated)	n	n	75.8	-85.3	n	n	22.3	36.4
O=C(O)C1C2CCC1C(O)C2 (configuration not stated)	x	x	x	x	x	n	x	x
S=C1SCN(Cc2ccccc2)CN1Cc1ccccc1	n	n	n	n	n	n	x	x
CC(C)(C)c1ccc(C(=O)NCCc2ccccc2)cc1	n	n	21.4	n	n	n	53.1	42.9
COCC(=O)Nc1cc(C(=O)NCCc2ccccc2)ccc1Cl	n	n	n	n	n	n	x	x
Oc1cccc(/C=N/N=C/c2cccc(O)c2O)c1O	n	u	25.1	n	n	n	70.6	73.8
CC(C)c1ccc(C(=O)NNC(=O)C2C3CCC(C3)C2C(=O)O)cc1 (configuration not stated)	x	n	n	n	n	x	x	x
O=C(NCCS(=O)(=O)N1CCCCCC1)c1ccc(F)cc1	n	n	x	n	n	n	x	x
CCOc1ccc(NC(=O)N2CCC(c3nc4ccccc4[nH]3)CC2)cc1	n	n	25.5	x	x	n	n	n
CCOC(=O)CSc1nc2ccccc2c(=O)n1NC(=O)c1ccccc1	n	n	20.1	n	n	n	n	n
CCN1CCN(S(=O)(=O)c2ccc(Cl)c(C(=O)N(C)C3CCCCC3)c2)CC1	x	x	x	x	x	n	x	x
COc1ccc(-c2[nH]c(-c3ccc(C(=O)O)cc3)nc2-c2ccccc2)cc1	n	n	n	n	n	n	x	x
CC1(C)CC(NC(=O)COc2ccccc2Cl)CC(C)(C)N1	n	n	33.5	-65.2	n	n	37.4	45.2
COc1cc(SC)ccc1C(=O)Nc1ncc(C)s1	n	n	80.5	n	n	n	87.5	84.8
CCN(CC)CCN(C(=O)c1ccc(S(=O)(=O)N(C)C2CCCCC2)cc1)c1nc2c(C)cccc2s1	n	n	n	n	n	n	x	x
Oc1ccc(F)c2cccnc12	n	n	n	n	n	n	x	x
CCN(CC)CCOC(=O)c1ccc(NC(=O)/C=C/c2cccs2)cc1	n	n	26.7	n	n	n	n	n
CC(C)(C)C(=O)Nc1ccc(/C=C/C(=O)c2ccco2)cc1	n	n	26.2	n	n	n	39.9	49.9
C/C(=N\NC(=O)c1c(Cl)c(C)nn1C)c1ccc(NC(=O)c2ccncc2)cc1	n	n	n	n	n	n	x	x
COc1ccc(N(CC(=O)N2CCc3ccccc32)S(=O)(=O)c2c(C)nn(C)c2C)cc1	n	n	n	n	n	n	x	x
CC(C)C[C@H](NC(=O)C1(c2ccccc2)CCN(C(=O)[C@H]2CSCN2C(=O)OC(C)(C)C)CC1)C(=O)O	n	n	n	n	n	n	x	x
Cc1ccc(/C=C/C(=O)c2cc(Br)ccc2OC(=O)c2ccco2)cc1	n	x	n	n	n	n	x	x
O=C(Nc1nc2c(s1)COc1ccccc1-2)c1cccs1	n	n	n	n	n	n	x	x
CCC(=O)Nc1cc2nn(-c3ccc(C)cc3)nc2cc1C	n	n	51.4	-61.9	n	n	75.5	66.8
COc1ccc(C(=O)Nn2c(SCC(=O)c3ccccc3)nc3ccccc3c2=O)cc1	n	n	48.1	-59.5	n	n	53.4	48.4
SMILES	dFosB act	Platelet DG rel	HSP90 inh	HSF1 inhib	HSF1 activator	MPTP block	HSP90 inh confirm	luciferase ctr
O=C(NCCc1ccccc1)c1cccc(N2CCCC2=O)c1	n	n	35.0	n	n	n	52.5	33.2
O=C(O)c1ccc(N/N=C/c2cc(Br)cs2)cc1	n	n	49.7	n	n	n	69.5	71.1
Cc1nn(-c2ccccc2Cl)c(Cl)c1/C=N/Nc1cccc(C(=O)O)c1	n	n	32.8	-71.0	n	n	60.7	77.2
CC(C)Oc1ccc(CCC(=O)NNC(=S)Nc2ccccc2)cc1	n	n	18.1	n	n	n	n	n
O=C(Nc1ccc(F)cc1F)Nc1sccc1-c1nc2ccccc2s1	n	n	n	n	n	n	x	x
CC(=O)Nc1ccc(NC2=C/C(=N/S(=O)(=O)c3cccs3)c3ccccc3C2=O)cc1	n	n	54.9	-94.7	n	n	66.9	n
CCN(CC)CCN1C(=O)C(O)=C(C(=O)c2cc3cccc(OC)c3o2)C1c1ccc(F)cc1 (configuration not stated)	n	n	n	n	n	n	x	x
Cc1ccccc1NC(=O)CSCc1cc(=O)n2ccsc2n1	n	n	n	n	n	n	x	x
C#CCOCCOCCOCCNc1nc(N2CCN(C(=O)[C@H]([C@@H](C)CC)n3cc([C@@H](N)Cc4ccc(O)cc4)nn3)CC2)nc(N2CCN(C(=O)[C@H](Cc3cc4ccccc4[nH]3)n3cc([C@@H](N)C(C)CC)nn3)CC2)n1 (some centres not stated)	x	n	18.8	n	n	x	n	n
Cc1ccc(C(=O)Nc2nc(-c3ccccn3)cs2)s1	n	x	x	x	x	n	x	x
CC(C)(C)c1csc(NC(=O)Cc2cccs2)n1	n	n	n	n	n	n	x	x
O=C(Nc1ccc(Cl)c(Cl)c1)OCCNC(=O)c1ccncc1	n	n	n	n	n	n	x	x
COCCCN1C(=O)c2ccc(C(=O)NCCc3ccccc3)cc2C1=O	n	n	22.1	n	n	n	41.8	23.5
CCOc1ccc2nc(COC(=O)c3cccs3)c(C(C)=O)[n+]([O-])c2c1	n	n	28.7	n	n	n	n	n
COCc1cccc(-c2csc(C(O)c3cccc(OC)c3)n2)c1 (configuration not stated)	x	x	x	x	x	n	x	x
Cc1ccc(NC(=O)Cc2ccc3c(c2)OCCO3)cc1S(=O)(=O)N1CCCCC1	n	n	27.1	n	n	n	n	n
CC(C)(C)c1ccc(C(=O)NCCOc2ccccc2)cc1	n	n	48.5	-67.9	n	n	69.7	65.5
CC(=O)c1ccc(S(=O)(=O)N(C)CCCC(=O)NCc2ccc3c(c2)OCO3)cc1	n	x	x	x	x	n	x	x
COCCNc1c(-c2ccc(OC)c(OC)c2)nc2ccc(Cl)cn12	n	n	20.5	n	n	n	n	n
O=C(Nc1nccs1)c1cc2c(s1)CCCCC2	n	n	58.6	n	n	n	86.3	81.4
OC(COc1ccc(Cl)cc1)CN1CCN(c2ccccc2)CC1 (configuration not stated)	n	n	39.9	n	n	n	n	n
CCN(CC)c1ccc(/C=N/NC(=O)c2ccoc2C)cc1	n	67.5	31.5	n	n	n	58.9	54.0
CS(=O)(=O)c1ccc(CNC(=O)C2(C(F)(F)F)CC(CCCO)CCCO2)cc1 (configuration not stated)	x	n	x	n	n	x	x	x
CC(C)(C)c1ccc(OCC(O)CN2CCN(c3ccccn3)CC2)cc1 (configuration not stated)	n	n	39.7	n	n	n	n	n

Screening data (PubChem BioAssay)
